# The list is not random: actives were taken first. Their share in the collection is about 17%.
# TDP1 inh: inhibitors of human tyrosyl-DNA phosphodiesterase TDP1. Potency, µM (titrated, usually from 130 µM), most hits filed as inhibitors. hit rate 0.28% among 350,000. recombinant TDP1, AlphaScreen DNA substrate cleavage. AID 485290. Q9NUW8; also: nearly all actives have a fitted effect of over 40% in size
# Target sequence (Q9NUW8 whole entry, looked up): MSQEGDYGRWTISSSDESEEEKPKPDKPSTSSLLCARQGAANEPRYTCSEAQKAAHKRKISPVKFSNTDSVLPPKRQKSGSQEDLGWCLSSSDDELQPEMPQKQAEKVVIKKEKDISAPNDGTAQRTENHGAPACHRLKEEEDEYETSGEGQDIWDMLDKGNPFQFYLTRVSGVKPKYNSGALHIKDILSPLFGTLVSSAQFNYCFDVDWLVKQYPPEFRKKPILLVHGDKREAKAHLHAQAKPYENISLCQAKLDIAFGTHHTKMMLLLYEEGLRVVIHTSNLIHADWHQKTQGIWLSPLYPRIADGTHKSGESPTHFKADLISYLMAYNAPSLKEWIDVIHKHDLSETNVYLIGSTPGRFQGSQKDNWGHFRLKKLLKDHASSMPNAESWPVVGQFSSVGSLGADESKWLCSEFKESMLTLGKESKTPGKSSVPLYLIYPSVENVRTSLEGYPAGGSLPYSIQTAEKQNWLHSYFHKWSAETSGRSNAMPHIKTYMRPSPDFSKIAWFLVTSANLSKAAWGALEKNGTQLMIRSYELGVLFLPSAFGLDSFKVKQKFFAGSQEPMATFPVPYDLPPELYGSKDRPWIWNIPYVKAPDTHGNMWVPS
#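 Enzyme-compound mixtures sat 15 min at room temperature, followed by a 5 min reaction with 15 nM final substrate and 10 min with AlphaScreen beads. Recombinant human Tdp1 was used at 1 nM final.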
# ClpP mod: qHTS Assay for Activators of ClpP | ATP-dependent Clp protease proteolytic subunit (Bacillus subtilis (strain 168)), P80244 | purified B. subtilis ClpP, FRET peptide cleavage, 20 min | Potency, µM (titrated, usually from 57.5 µM) | hit rate 1.9% among 340,000; active = well fitted falling curve with a large enough effect; inconclusive = small, poorly fitted or top-dose-only effect; inactive = no such curve, though single readings can be large or run the other way; also: the source files actives as falling curves though it sought activators and does not explain the sign; nearly all actives have a fitted effect of over 65% in size
#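 Buffer: 100 mM Tris/HCl pH8, 100 mM KCl, 0.05% low protease BSA, 2.5% glycerol, 0.01% Tween-20. ClpP 10 microg/mL final; 20 min RT; delta FRET normalized to ADEP and DMSO controls.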
# TDP1 cell noCPT: qHTS for Inhibitors of human tyrosyl-DNA phosphodiesterase 1 (TDP1): qHTS in cells in absence of CPT; DT40 Tdp1-/- hTDP1 cells, no CPT, ATP luminescence, 48 h; Potency, µM (titrated, usually from 46.2 µM), most hits filed as inhibitors; hit rate 15% among 420,000; AID 686978, 2013; also: nearly all actives have a fitted effect of over 55% in size
#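 Chicken DT40 Tdp1-/- cells stably complemented with human TDP1 were seeded at 400 cells/well with DMSO in place of 20 nM camptothecin. After compound pinning, cells grew at least 48 hr at 37 °C; viability read by CellTiter-Glo luminescence.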
# DT40 TDP1 CPT: DT40-hTDP1 cell growth loss with CPT. hit rate 12% among 420,000. chicken DT40 Tdp1-/-;hTDP1 cells + 20 nM CPT, ATP luminescence, 48 h. Potency, µM (top dose mostly 46.2 µM), hits mostly inhibitors; also: nearly all actives have a fitted effect of over 55% in size
#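 Chicken DT40 Tdp1-/- cells complemented with human TDP1, 400 cells/well, exposed to compounds plus 20 nM camptothecin for at least 48 h at 37 C; viability read as ATP content by CellTiter-Glo luminescence.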
# Hits are given with their value; – = inactive; ? = inconclusive; · = no result shown. Unless noted, calls follow the shape of the dose curve; as a rule, active = well fitted curve in the direction sought with a large enough effect; inconclusive = small, poorly fitted or top-dose-only effect, or another doubt; inactive = no such curve, though single readings can be large; an effect the other way counts as inactive or inconclusive.
SMILES,TDP1 inh,ClpP mod,TDP1 cell noCPT,DT40 TDP1 CPT
COc1ccc(C(=O)c2ccccc2)c(O)c1O,–,·,?,?
OCc1ccccc1CNCc1ccccc1,–,–,–,–
COc1ccc2[nH]c(=O)c(-c3nnn(-c4ccc(F)cc4)n3)cc2c1,·,–,16µM,4.6µM
CCOC(=O)c1c(NC(=O)c2ccoc2C)sc2c1CCC2,–,35µM,–,–
CC(=O)N1CCOCCOCCN(C(C)=O)CCOCC1,–,·,–,–
CC(C)Cn1c(SCC(=O)N2CCCc3ccccc32)nc2ccccc2c1=O,·,·,18.4µM,16.4µM
CC(C)CCNC(=O)CCCn1c(=O)c2cccn2c2ccccc21,–,–,?,?
N#Cc1cc(N)ccc1Sc1ccc(Cl)cc1,–,28µM,?,?
COc1ccc(NC(=O)c2cc3n(n2)C(C(F)(F)F)CC(c2ccco2)N3)cc1 (centres undefined),–,–,?,–
CC1CCN(C2=C(NS(=O)(=O)c3ccc(Br)cc3)C(=O)c3ccccc3C2=O)CC1,–,–,18.4µM,?
COc1ccc2cc(C(=O)O)ccc2c1,–,?,–,–
Cc1c(Cl)ccc2c(C(=O)NCCCn3nccc3C)cc(-c3ccccn3)nc12,–,–,?,20.6µM
C/C=C1\C(=O)CC2C3CCC4=CC(=O)CC[C@]4(C)C3CC[C@]12C (some centres undefined),–,·,·,·
O=c1c2cc(F)ccc2sn1-c1ccccc1Cl,·,–,2.3µM,2.6µM
COc1cc(-c2cc3nc(NCCc4ccncc4)ccn3n2)cc(OC)c1OC,·,–,18µM,18µM
CCc1ccc(S(=O)(=O)Nc2ccncc2)cc1,·,–,–,–
CCc1nc(SCC(=O)c2ccc3c(c2)OCCO3)c2ccccc2n1,–,–,?,?
CC(C)OCCCNC(=O)NC(=O)c1ccc(Cl)cc1,–,–,25.9µM,?
CN(CC(=O)Nc1ccc(N2CCOCC2)cc1)C(=O)c1cc2c(s1)CCCC2,–,–,–,–
COc1ccc2cc3cc(C(=O)NCCCN4CCC(C)CC4)oc3nc2c1,–,–,2.6µM,?
O=C(c1cccc([N+](=O)[O-])c1)N1CCN(c2cccc(Cl)c2)CC1,–,–,18µM,18µM
O=C(C[n+]1cccc2cc(Cl)ccc21)c1ccc2ccccc2c1,·,–,4µM,5µM
C=CCOc1ccc(CN(C)CC(=O)Nc2ccc3c(c2)CCC3)cc1,–,·,?,23µM
CCOc1ccc(C2Nc3ccccc3-c3nnc(SCc4ccccc4)nc3O2)cc1OC (centres undefined),·,–,?,18.4µM
CCCC[C@@H]1CCCO[C@@](C(=O)NCCN2CCOCC2)(C(F)(F)F)C1,–,·,·,·
SMILES,TDP1 inh,ClpP mod,TDP1 cell noCPT,DT40 TDP1 CPT
COC(=O)C1C(=O)c2c([nH]c(C(=O)OC3CCCC3)c2C)CC1C (centres undefined),–,–,?,–
Cc1ccc(-c2nc(CSc3nc4ccccc4c(=O)n3CCO)cs2)cc1,–,–,16µM,?
Cc1onc(-c2ccccc2Cl)c1C(=O)Nc1ccccc1O,–,·,18.4µM,?
CN(CC(=O)Nc1cccc(F)c1)CC(=O)NC(c1ccccc1)c1ccccc1,–,–,?,23.1µM
O=C(c1ccccc1)C1CC1c1ccccc1 (centres undefined),·,–,?,?
CC(C)NC(=O)c1cc(C2CCCCN2C(=O)c2ccc(Cl)cc2)on1 (centres undefined),·,–,–,–
Cc1ccc(NS(=O)(=O)c2ccc3c(c2)CCCN3C(=O)C2CCC2)cc1Cl,–,–,23µM,?
O=C(CCS(=O)(=O)c1ccccc1)N(Cc1cccnc1)c1nc2ccc(F)cc2s1,–,–,5.8µM,3.3µM
CCC(CC)C(=O)N(C)c1c(C)nc2c(OCCOc3ccc(F)cc3)cccn12,·,–,18.4µM,20.6µM
Cc1ccc(NS(=O)(=O)c2ccc3ccccc3c2)cc1C,–,·,·,·
CCSc1nnc(Nc2ccccc2)s1,–,–,–,–
COc1ccc(-n2nc([N+](=O)[O-])c(=NCCCN3CCCC3=O)n2O)cc1,–,–,?,?
CCCS(=O)(=O)NC(=O)C1(C)CCCN(C(=O)c2ccco2)C1 (centres undefined),·,–,–,–
CCOC(=O)C1CCN(S(=O)(=O)c2ccc3c(c2)N(C(C)=O)CC(C)S3)CC1 (centres undefined),–,–,?,?
CC1CCN(c2ccc3c(c2)S(=O)(=O)c2cccc(C(=O)NC4CCCCC4)c2C3=O)CC1,–,–,16µM,16µM
Cc1cc(N2CCOCC2)n2nc(C)c(-c3ccccc3)c2n1,–,–,?,–
Cc1ccc(OCCCOc2cccc3cccnc23)cc1C,–,–,?,?
CN(C)C(=O)COC(=O)/C=C/c1ccccc1[N+](=O)[O-],–,–,–,–
COC(=O)c1nn(-c2ccc(OC)cc2)ccc1=O,·,–,–,–
COc1ccc(N2CCN(C(=O)CSc3nnc4n3C(C)(C)Cc3ccccc3-4)CC2)cc1,–,–,20.6µM,?
Cc1ccc(-n2ncc(C(=O)N3CCCCC3)c2C2CCN(C(=O)OC(C)(C)C)CC2)cc1C,–,–,?,?
O=C(NC1CC2CCCC(C1)N2S(=O)(=O)c1ccccc1)C1CCCCC1 (centres undefined),–,–,?,?
Cc1ccc(CN2CCN(/N=C/c3cccn3C)CC2)c(C)c1,–,–,23µM,23µM
Cc1nnc(N2CCC(C(=O)N3CCCCC3)CC2)c2nn(-c3ccccc3)c(C)c12,–,–,?,–
CCCCOc1ccc(/C=C(\C(=O)O)c2ccc(S(=O)(=O)N3CCCC3)s2)cc1,–,–,?,?
COc1ccc(-c2cn3c(n2)sc2cc(C(=O)Nc4cc(OC)cc(OC)c4)ccc23)cc1,–,?,–,–
COc1ccccc1-c1nnc2sc(-c3ccc(N(C)C)cc3)nn12,–,25µM,0.082µM,0.0073µM
CCOC(=O)c1c(NC(=O)C2COc3ccccc3O2)sc2c1CCN(Cc1ccccc1)C2 (centres undefined),–,25µM,–,23µM

# High-throughput results (PubChem BioAssay)
